The full ranking holds about 33,000 sequences; the median of “E-score (-0.5 to 0.5)” is about -0.041, and the highest 2% start at about 0.37. The full list was thinned out, with the highest values kept by preference.
target: T1, Ecm22 (UniProt Q05958); experiment: PBM E-score (8-mer binding enrichment) (E-score (-0.5 to 0.5)); higher = stronger / more preferred TF binding; settings: protein concentration: 200 nM; construct: GST-full length
T1 sequence: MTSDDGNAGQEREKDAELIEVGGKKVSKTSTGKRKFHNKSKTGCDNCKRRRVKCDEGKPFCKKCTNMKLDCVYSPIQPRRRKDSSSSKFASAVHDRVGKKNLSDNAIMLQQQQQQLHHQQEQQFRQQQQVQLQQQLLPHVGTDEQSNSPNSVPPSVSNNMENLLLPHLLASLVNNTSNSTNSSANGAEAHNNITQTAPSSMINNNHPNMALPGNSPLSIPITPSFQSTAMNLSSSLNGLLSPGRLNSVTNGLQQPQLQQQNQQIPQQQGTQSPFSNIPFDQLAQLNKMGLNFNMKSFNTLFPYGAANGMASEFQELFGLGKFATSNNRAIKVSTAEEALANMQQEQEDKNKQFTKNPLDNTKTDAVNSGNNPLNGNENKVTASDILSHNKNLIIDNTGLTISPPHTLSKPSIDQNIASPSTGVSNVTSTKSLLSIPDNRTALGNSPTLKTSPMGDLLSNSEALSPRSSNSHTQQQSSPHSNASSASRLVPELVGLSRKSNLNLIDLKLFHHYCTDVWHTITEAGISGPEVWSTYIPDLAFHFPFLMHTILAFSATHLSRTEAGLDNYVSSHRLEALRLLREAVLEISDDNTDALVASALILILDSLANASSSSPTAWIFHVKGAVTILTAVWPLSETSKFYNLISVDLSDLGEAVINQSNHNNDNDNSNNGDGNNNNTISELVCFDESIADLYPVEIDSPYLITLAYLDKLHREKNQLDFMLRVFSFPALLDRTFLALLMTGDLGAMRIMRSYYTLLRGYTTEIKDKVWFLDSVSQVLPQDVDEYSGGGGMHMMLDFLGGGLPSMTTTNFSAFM
Description: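 Universal 'all 10-mer' protein binding microarrays (Agilent AMADID 015681) probed with GST-tagged S. cerevisiae TFs (full-length or DBD) made by in vitro transcription/translation (PURExpress), about 100-200 nM. Bound TF was detected with fluorescent anti-GST. Each ungapped 8-mer (which stands for itself and its reverse complement) is scored by the PBM enrichment score (E-score), a modified Wilcoxon-Mann-Whitney statistic from -0.5 to +0.5, computed with the Universal PBM Analysis Suite. Scale: above 0.35 generally sequence-specific binding.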

Sequence	PBM E-score
CTCGTTGC	0.445
GGTACAAA	-0.0856
AAGAGCTG	-0.264
ATAGCCCC	-0.223
CCCTTCCC	-0.234
GCACGAAC	0.222
CCTTTCGA	0.142
CAATTGAC	-0.0565
AGCGATTC	0.12
TCCCTAAA	-0.00662
GATACGCA	0.231
ATCGTAGC	0.385
GACAGGCA	-0.0606
CGTTAAAA	0.287
CACGTATG	0.0729
ATTTATAC	0.401
CTATCGAA	0.0456
GGTTCGAC	0.0422
CCATGAGA	-0.118
TAATACTA	0.114
CCGAGAAC	0.204
ACGTTCCA	0.214
ACCGATTG	0.115
GGACGTAC	0.126
TCCGAACA	0.0654

Sequence	PBM E-score
GCGAAGTA	0.112
GTTTCGGA	0.215
ATTTTCCA	-0.0726
AACCTAGC	-0.09
ATTGCTTC	0.0317
ATACGGAA	0.374
GGTATACA	-0.21
CTTTGGCA	-0.144
AATACCGT	0.197
CTTTCTCA	0.00463
ACGACAAC	0.366
AAACGAAC	0.454
AAACGATG	0.439
ACTCAACC	-0.0151
ACCTTTCA	-0.0376
GTGGGTCA	-0.308
GGTAAACA	0.129
GTAAACCA	0.0466
TACGTAGA	0.133
AGTCAATG	-0.0767
CATACAAA	-0.0105
CCGAAACG	0.288
CATGGCGC	-0.137
GACGTTTA	0.303
TAGGGAAA	-0.0897

Sequence	PBM E-score
AACGTACC	0.297
CGAGTCAC	0.106
CCACTGCC	-0.0201
ACGGTCAA	0.297
AAACGGTC	0.293
ACACGACT	0.117
CCAGAGAA	0.0432
GGCAACCA	-0.0847
CGTACAAG	0.416
CCGCTGAA	-0.00985
AACGTCGG	0.17
ATCGGTTA	0.362
CCTTTCAA	-0.203
ACGAGTAG	0.38
TACGATAA	0.408
GGTACGAA	0.486
AACGAATC	0.387
AGTCCCAG	-0.0584
ATGGTACC	-0.225
ACGGGAGA	0.0694
GATCCGGC	-0.0487
AGTGGAAT	-0.0777
ATCTGCAC	-0.117
GACGACTA	-0.121
AAGGACAC	-0.168

Sequence	PBM E-score
CTTTTTTA	-0.19
AATTCGTC	0.0772
TTACGAAA	0.403
CGTACAGA	0.382
CGTTTAGA	0.446
AACGTCGA	0.178
CGATCTAC	0.184
CAGGGTAG	-0.148
GAAACGAA	0.414
CCGCGTAC	0.231
CGAACGTA	0.214
ATCGACAG	0.00794
GCGTTTAC	0.227
CACAACTC	0.144
ACGTATTG	0.22
ACGAGGAG	0.349
CAGCCTCA	-0.00094
AACGATGG	0.374
ACCAGAAG	-0.0736
ACTCGTTA	0.348
GAAGCAGA	-0.215
ACGCAAGG	-0.01
AAATTGAA	-0.166
AGTACGCA	-0.0459
AACTGCAT	-0.00243

Sequence	PBM E-score
ACGCAACG	0.308
ACGACTCG	0.39
AATTTCTC	0.0237
CGGTACGA	0.492
GAGTCGTA	0.43
ACTGGCAT	-0.182
GTTCGTGA	0.141
ACTGGGTA	0.0533
GATCGATC	0.171
GCCCCCCA	-0.365
CCGCTACG	0.339
CGTGTTCA	0.0358
ATCAGGTC	0.113
ACTACGAT	0.182
TACGAGGA	0.466
AACGACGT	0.435
GCAAACAA	0.0626
AATACCGG	-0.042
ATAGTATG	0.0828
ACACAGTA	-0.0309
ACACGGCG	-0.0862
AAACGAGA	0.463
CTTTCGTC	0.0061
ATCATCAT	0.0455
CCCGAAGC	-0.0995

Sequence	PBM E-score
AAAGAGGT	-0.244
ATCGTGGG	-0.0631
ACATGGGC	-0.263
GACGTTAA	0.0928
CAACGAAA	0.278
AAACGACC	0.45
AATGGCTG	-0.124
CTGAACCC	0.0346
AGGCAACT	-0.02
CTTCGTAA	0.413
AAACGCTT	0.00074
ACACGACA	0.233
CGAGTACG	0.392
AAGAGCGT	0.0857
GAAGTATC	0.0371
AGCCAATG	-0.141
GACGACCA	0.097
ATTCTAAC	-0.0713
ACCCGTAT	0.391
GCTACGAA	0.429
CATTCGTA	0.407
ATTCTCGA	0.168
ATCTCACG	-0.0833
GCACGAGC	0.0624
TCTATGCA	-0.148

Sequence	PBM E-score
ATCTACGA	0.304
CCACGACA	-0.0411
GCGAGTAC	0.324
GTTAAACA	0.00429
GCGTAACA	0.00254
ACTCGTCA	0.0424
AATCCATT	0.0189
AACCGGAG	-0.0216
TCGGTTAA	0.387
CGAATACG	0.362
AGTACGTA	0.283
GACGAGTC	0.115
AAGCGAAC	0.268
CCAGGTCC	-0.192
TTCAAGAA	0.0932
ACGAGGTG	0.397
GCACGAGA	0.127
AGGGCGCG	-0.0881
CCTTCGTA	0.453
GGTTTACA	-0.0503
GCTCTAGA	-0.226
ACGAGCGG	0.386
ACCGTAGG	-0.172
CCCGAAGA	0.0524
ACTTTGTG	0.118

Sequence	PBM E-score
AAACGAGC	0.482
TAGAGCCA	-0.288
CTCCGCGC	-0.0267
AGCTCGTG	0.182
AAGGAGGC	-0.319
ATACGAGA	0.484
GCGTAAAA	0.217
ATGATACA	-0.0736
AGCGTATA	0.366
AGGTCCCC	-0.33
CGTACTAC	0.382
GAGAACGC	0.117
ACGACGCT	0.38
GGTTCGGA	-0.1
AGTAAACC	-0.0723
CGCGATAG	0.135
ACCGTTCT	0.135
AACGAGTT	0.41
GGATACGA	0.45
AGCCTGCG	-0.17
ACCGTATG	0.325
CCTAAACA	-0.149
TAGGGAGA	-0.252
AGTCGTAT	0.46
CAACAACG	0.209

Sequence	PBM E-score
TAACGACA	0.352
AACGAACG	0.437
GACTCGAA	-0.121
ACATTCGA	0.0496
CGGTATAA	0.161
CAGGAACA	-0.0447
CTCGCACC	0.31
ACGCCCAG	-0.143
CGCCGTTC	0.362
CAGTCGGA	-0.067
AAGCGAAT	0.277
AGCGAACA	0.198
CTATTCGA	0.0817
CACGAAAG	-0.0739
CTGGCTCC	-0.202
GCGAGCTA	0.248
CAGTCGTA	0.418
GCCTGGCA	-0.318
CTGAAGAC	0.056

From the supplement of paper PMC3334620
